High-throughput results (PubChem BioAssay)
12-LOX inh – inhibitors of human 12S-lipoxygenase ALOX12; P18054; purified 12hLO, xylenol orange hydroperoxide absorbance; Potency, µM (highest dose often 108 µM), for inactives: top-dose activity change, negative = inhibition, most hits filed as inhibitors; 580,000 tested, 1.1% active; AID 1671190; active = well fitted inhibition curve with a large enough effect; inconclusive = small, poorly fitted or top-dose-only effect, or another doubt; inactive = no such curve, though single readings can be large or run the other way; also: potency is read from the fitted curve at half-maximal effect; % is scaled to controls: 0 for no effect and ±100 for the full control effect
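Purified human 12hLO (150 nM final) in 25 mM Hepes, 0.01% Triton X-100, pH 7.0 was preincubated 15 min at room temperature with compound. Then 40 uM arachidonic acid was added, 30 min. Hydroperoxide was read by Fe-XO absorbance ratio 573/405 nm.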
KCNH2 WT inh – KCNH2 (human, wildtype) channel inhibition; U2OS, BacMam KCNH2, thallium flux FluxOr; stronger effect = lower value; activity change, % at 1.84 µM; 340,000 tested, 0.37% active; AID 720551;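 active = maximum activity change below -70%; inconclusive = maximum activity change between -70% and -50%; inactive = maximum activity change above -50%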; also: % is scaled to controls: 0 for no effect and ±100 for the full control effect
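U2OS cells transduced with wild-type KCNH2 virus are loaded with FluxOr dye for 45 min, and thallium flux is measured in kinetic reads before and after stimulation buffer. Rate constants are normalized to DMSO controls.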
Chronic BCR inh – blocks chronic active B-cell receptor signaling | ABC-DLBCL IkBa-CBG/CBR reporter, luminescence ratio, 4 h | Potency, µM (doses to about 46.1 µM), without a hit: at the highest dose activity change, negative = inhibition, usual class: inhibitors | 340,000 tested, 0.05% active; active = well fitted inhibition curve with a large enough effect in the signal ratio, with a control signal flat, not every such curve was filed as active; inconclusive = small, poorly fitted or top-dose-only effect, or effect the other way, or a change in a side signal; the % refers to the signal ratio;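 also: potency is read from the fitted curve at half-maximal effect; plate controls were basal doxycycline-induced cells for no effect and cells given 10 µM MG132 for full effect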
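TMD8 human ABC-DLBCL cells with doxycycline-inducible IκBα–green luciferase fusion and unfused red luciferase, in 0.5% FBS medium; compounds up to 46 uM, 4 h at 37C. Green/red luminescence ratio, filter-overlap corrected, fitted to concentration-response curves.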
ClpP mod – qHTS Assay for Activators of ClpP | 340,000 tested, 1.9% active | purified B. subtilis ClpP, FRET peptide cleavage, 20 min | Potency, µM (highest dose often 57.5 µM), for inactives: top-dose activity change, negative = active; active = well fitted falling curve with a large enough effect; inconclusive = small, poorly fitted or top-dose-only effect; inactive = no such curve, though single readings can be large or run the other way; also: potency is read from the fitted curve at half-maximal effect; the source files actives as falling curves though it sought activators and does not explain the sign; nearly all actives have a fitted effect of over 65% in size
Target sequence (P80244 whole entry, looked up): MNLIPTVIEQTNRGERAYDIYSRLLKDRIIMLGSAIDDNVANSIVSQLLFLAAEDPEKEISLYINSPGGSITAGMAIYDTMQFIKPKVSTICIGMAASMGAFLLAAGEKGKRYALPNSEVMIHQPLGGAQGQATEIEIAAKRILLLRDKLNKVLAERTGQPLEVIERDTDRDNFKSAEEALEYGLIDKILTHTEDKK
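Buffer: 100 mM Tris/HCl pH8, 100 mM KCl, 0.05% low protease BSA, 2.5% glycerol, 0.01% Tween-20. ClpP 10 microg/mL final; 20 min RT; delta FRET normalized to ADEP and DMSO controls.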
KCNH2 3.1 block – inhibitors of human KCNH2 3.1 potassium channel isoform | AID 720553 | U2OS KCNH2 3.1, thallium flux FluxOr; stronger effect = lower value | activity change, % (tested at about 1.8 µM) | 340,000 tested, 0.95% active;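 active = maximum activity change below -70%; inconclusive = maximum activity change from -70% to -50%; inactive = maximum activity change above -50%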;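 also: thallium influx rate constant from kinetic fluorescence after stimulation buffer; % is scaled to controls: 0 for no effect and ±100 for the full control effect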
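Channel expression came from 3.1 mutant virus (1.77 x 10^8 /mL) applied to suspended U2OS cells for 4 h. Flux was tracked with FluxOr dye plus Red40 quencher, and kinetic rate constants normalized to controls.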
LDHA block – LDHA (human) enzyme inhibition. purified LDHA, NADH/diaphorase-resazurin fluorescence; stronger effect = lower value. 480,000 tested, 0.15% active. activity change, % (values are at about 110 or 230 µM). P00338; in the data active = activity change below about -30%; inconclusive = mostly about -25% to -30%;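 also: plate controls were DMSO wells for no effect and wells without enzyme for full effect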
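Human LDH5 at 2 nM final in Tris HCl pH 7.4 with 0.06 mM NADH and 0.2 mM pyruvate, reacted 5 minutes at room temperature. Remaining NADH coupled via diaphorase/resazurin; resorufin fluorescence read at 0 and 20 minutes, normalized to enzyme-free and DMSO wells.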
* hit, by the source's call; ? = inconclusive; . = no result given; [ ] = another dose, or the depositor's remark. Most compounds without a hit are left out; they make up all but 3% or so of the library.

SMILES	12-LOX inh	KCNH2 WT inh	Chronic BCR inh	ClpP mod	KCNH2 3.1 block	LDHA block
NS(=O)(=O)c1ccc(CNC(=O)c2cc(-c3ccccc3)nc3ccccc23)cc1	-19%	0	-2%	.	-7	0
COc1cc2c(cc1OC)/C(=C/C(=O)N1CCOCC1)NC(C)(C)C2	?	-5	-16%	13µM*	9	-4
Cc1cc2ccccc2nc1-c1cccc(O)c1	15%	.	.	.	.	.
Cc1cc(/C=C/C(=O)c2ccc(O)cc2)cc(C)c1O	?	.	.	.	.	-10
OCCC1CN(Cc2cc(F)ccc2F)CCN1CCCc1ccccc1 (stereo not given)	26%	25	-4%	-3%	-21	-9
S=C(Nc1ccccn1)NC1CCCC1	45µM*	-3	-10%	0%	1	-1
CN(C)C[C@H]1O[C@@H](CO)[C@@H](O)[C@H]1N1CCN(c2ncccn2)CC1	-14%	.	.	.	.	.
Cc1nc(-c2ccc3c(c2)Cc2ccccc2-3)cs1	9%	.	.	.	.	-4
O=C(NC1CC1)C1CCN(C2=NS(=O)(=O)c3ccccc32)CC1	66%	.	.	.	.	0
COc1ccc(-n2sc3ccc(F)cc3c2=O)cc1	1.1µM*	.	?	-2%	.	0
O=C(CSc1nnc(-c2cccnc2)n1-c1ccccc1)Nc1ccc(Cl)cn1	-8%	.	.	.	.	-9
CCCNC(=O)CN1C(=O)NC(c2ccccc2OC)C2=C1COC2=O (stereo not given)	40%	.	.	.	.	.
CCOc1cccc(C(=O)NC(=S)Nc2cccnc2)c1	-22%	0	-12%	10%	-7	-3
Cc1ccc(C)c(NC(=O)C(c2ccccc2)N2CCN(C(=O)C3CC3)CC2)c1 (stereo not given)	-6%	.	.	.	.	12
CCCN1C(=O)S/C(=C\c2ccc(N3CCOCC3)o2)C1=O	40µM*	-6	-17%	.	-18	33
Cc1cc(C)cc(NC(=O)CNC(c2ccccc2)c2ccccc2)c1	-1%	-70*	17%	.	-7	4
CCNc1c(NC(=O)Nc2ccc(OC)c(OC)c2)c(=O)oc2ccccc12	2%	.	.	.	.	13
CC(=O)Nc1ccc(S(=O)(=O)N(Cc2ccccc2)c2ccccn2)cc1	-3%	-9	-6%	0%	-17	-2
CCn1nccc1C(=O)N1CCC(OCC2CC2)C1 (stereo not given)	25%	.	.	.	.	.
O=C(NC1CCCCNC1=O)c1ccc(Cl)cc1 (stereo not given)	3%	-6	7%	28µM*	-6	-9
N#C/C(=C\c1ccccc1C(F)(F)F)C(=O)Nc1ccccc1	-1%	1	?	1%	-177*	0
COc1ccc(Nc2cc(C)nc3nc(-c4ccccc4)nn23)cc1	-8%	.	.	.	.	7
Cc1nc(N2CCOCC2)c(C#N)c2c1COC(C)(C)C2	17%	12	?	32µM*	-9	3
CCOCCCNC(=S)NCCCNc1nc2cc3c(cc2cc1C#N)OCO3	-16%	-16	-1%	10µM*	-3	7
COc1ccc(C)cc1Nc1nc2ccccc2nc1NS(=O)(=O)c1cccc2nsnc12	31%	.	.	.	.	11
SMILES	12-LOX inh	KCNH2 WT inh	Chronic BCR inh	ClpP mod	KCNH2 3.1 block	LDHA block
COc1c2ccoc2nc2c(OC)cccc12	-30%	-2	?	16µM*	-12	0
COC(=O)c1ccc(-c2ccco2)n1Cc1cc(C)ccc1C	0%	8	11%	32µM*	-14	-1
c1ccc2c(c1)OCCOCCOc1ccccc1OCCOCCO2	-7%	23	11%	-2%	-79*	-10
CCOC(=O)C1CCCN(Cc2c(C(=O)N3CCCCC3)nc3c(C)cccn23)C1 (stereo not given)	-5%	6	-9%	.	3	0
COc1cccc(C(=O)/C(C#N)=C\c2ccc(F)c(Br)c2)c1	18µM*	.	.	.	.	2
CC(C)NC(=S)NC(c1ccccc1)(c1ccccc1)c1ccccc1	40µM*	-6	4%	2%	-43	4
COc1ccc(CC2(CO)CCN(C(C)COc3ccccc3)CC2)cc1 (stereo not given)	?	-27	?	.	-94*	-1
c1cc(CNC2CC2)c2cc[nH]c2c1	8%	.	.	.	.	9
COc1cc(CNc2ccc(N3CCOCC3)cc2)cc(Br)c1OC	?	6	0%	-2%	-7	-4
COc1ccc(C2NC(=O)NC3=C2CCc2ccccc23)cc1 (stereo not given)	.	-5	?	16µM*	-28	18
COCCCn1c(CCC(=O)O)ccc1-c1cccs1	0%	9	6%	?	-5	-3
Cc1ccc(-n2c(C)cc(/C=N/NC(=O)c3ccncc3)c2C)cc1	?	-8	2%	0%	18	0
CCc1cc2c3c(c(=O)oc2cc1OC(C)C(=O)O)CCCC3 (stereo not given)	3%	5	8%	4%	-31	-1
COc1ccc(CN2C(=O)C(O)(CC(=O)c3ccccc3OC)c3ccccc32)cc1OC (stereo not given)	-7%	.	.	.	.	-1
O=C(COC(=O)c1ccc(Br)o1)Nc1ncc([N+](=O)[O-])s1	13%	-11	?	1%	3	-3
CC(C)C[C@H]1COc2cc(NCCCN3CCOCC3)ccc2S(=O)(=O)N1	-65%	.	.	.	.	.
Cc1c(C(=O)NC(C)c2ccncc2)oc2ccccc12 (stereo not given)	16%	-7	-16%	2%	-109*	-9
CCCCC(=O)NCc1ccc(-c2nc3ccccc3s2)cc1	-9%	.	.	.	.	-30*
COc1ccc(-n2nc(C)c([C@@H]3C=C[C@@H](NCc4ccccc4)C3)c2C)cc1	12%[176 µM]	.	.	.	.	.
Cc1ccccc1CC(=O)Nc1cc(S(=O)(=O)N2CCCCC2)ccc1N1CCN(C)CC1	6%	.	.	.	.	7
Cc1ccc2[nH]c3c(=O)n(CCN4CCOCC4)cnc3c2c1	1%	-6	-5%	?	5	0
COc1ccc(/C=C/C(=O)OCC(=O)Nc2ccc(Cl)c(S(=O)(=O)N(C)C)c2)cc1OC	0.79µM*	3	?	-3%	-1	-7
O=C(Cn1cc(S(=O)(=O)Cc2ccccc2F)c2ccccc21)Nc1ccc(F)c(Cl)c1	-37%	.	.	-4%	.	-9
COc1ccc2[nH]cc(CCNC(=O)CCC[C@H]3NC[C@@H]4C[C@H]3CN(Cc3ccccc3)C4)c2c1	4µM*	.	.	.	.	.
S=c1[nH]c2ccc(Cc3ccc4[nH]c(=S)[nH]c4c3)cc2[nH]1	45µM*	-5	1%	.	20	-1
CSc1nnc(C)c(/C=C/NOCc2ccc(Cl)cc2)n1	?	3	0%	.	12	26
CN(CC(=O)NC(=O)NC1CCCC1)CC(=O)Nc1ccc(Cl)c(C(F)(F)F)c1	-9%	.	.	.	.	0
